Data on 37 compounds can be found in PubChem BioAssay (NCI).

About 83,000 compounds went through this panel and 20% of them were active in at least one assay; those are over-represented in the sample as a whole.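 Method: cells in 96-well plates; compound added at one concentration; 48 h incubation; percent growth measured; values under 10 scored active.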 Values without a mark were called inactive. The source made the active and inactive calls.

The subject of this assay is RPMI-8226 leukemia. As to the kind of experiment: NCI-60 one-dose screen, 48 h (100 = growth as untreated, 0 = no growth, -100 = all killed). The following applies: 10 µM unless noted.
Take `Cc1cc(NCCCNc2ccnc3cc(Cl)ccc23)nc(N2CCN(C)CC2)n1`: the growth was 38.5%.
Regarding `CCCc1cc(=O)n2c(C(=O)Nc3ccccc3OC)c(C(=O)Nc3ccc(F)cc3)sc2n1`, the growth is 30.5% [30 µM].
Take `N#Cc1cccc(/C=C(/C(=O)c2ccccc2)c2ccccc2)c1`: the growth is -4.62% (active).
As to `CCC1(c2ccccc2)Oc2ccccc2-n2c(C#N)c3ccccc3c2C1=O` (configuration not stated), the growth was 92.6%.
As for `C/C(=N/N=C(N)N)c1ccc(N)cc1`, the growth was 190%.
Next, `CC(C)c1nc(N(C)S(C)(=O)=O)nc(-c2ccc(F)cc2)c1/C=C/[C@@H](O)C[C@@H](O)CC(=O)O`: 113%; `COc1ccc(/C=C(\C#N)c2ccccc2)cc1`: 84.7%.
Consider `Fc1ccc([C@@H]2CCNC[C@H]2COc2ccc3c(c2)OCO3)cc1`, for which the growth was 32.9%.
The value for `COc1cc(/C=C/C(=O)c2c(-c3ccc(F)cc3)nc3sc(C)nn23)cc(OC)c1OC` was 0.772% (active).
Consider `CCC(C)CC(CC)NCCN1CCN(C(CC)CC(C)CC)C1=S` (configuration not stated), for which the growth is -46.2% (active).
As for `COc1cccc(-c2nnc(N)o2)c1`, the growth was 109%.
Consider `CCCCSc1cc(C)nc(N)n1`, for which the growth was 73.4%.
`Cc1ccsc1/C=C/C1=NCCCN1C`: the growth is 100%.
The value for `Nc1c2ccccc2nc2ccccc12` (tested in a mixture with another compound) was 7.88% (active).
Take `COc1cc(/C=C/C(=O)c2c(-c3ccc(Cl)cc3)nc3sc(C)nn23)cc(OC)c1OC`: the growth is -15.6% (active).
For the compound `CCCCc1nc(Cl)c(CO)n1Cc1ccc(-c2ccccc2-c2nn[nH]n2)cc1`, the growth was 115%.
For `CN(CCOc1ccc(CC2SC(=O)NC2=O)cc1)c1ccccn1` (configuration not stated), the growth was 104%.
Next, `N#Cc1c2ccccc2c2n1-c1ccccc1OC(c1ccccc1)C2=O` (configuration not stated): 18.1%; `Nc1nc(N)c([N+](=O)[O-])c(=O)[nH]1`: 97.4%; `Cc1c(C(N)=O)sc2ncn(Cc3ccccc3)c(=O)c12`: 59.5%.
The value for `CC(=O)O[C@H]1C(=O)[C@@]2(C)C([C@H](OC(=O)c3ccccc3)[C@]3(O)C[C@H](OC(=O)[C@H](O)[C@@H](NC(=O)c4ccccc4)c4ccccc4)C(C)=C1C3(C)C)[C@]1(OC(C)=O)CO[C@@H]1C[C@@H]2O` (some centres not stated) was 3.77% (active); that for `CC1(C)OC(=O)C(=Cc2ccccc2Br)C(=O)O1` was 95.5%; that for `COC1CC2CCC(C)C(O)(O2)C(=O)C(=O)N2CCCCC2C(=O)OC(C(C)CC2CCC(O)C(OC)C2)CC(=O)C(C)C=C(C)C(O)C(OC)C(=O)C(C)CC(C)/C=C/C=C/C=C1C` (configuration not stated) was 23.5%.
Take `COc1cc([C@@H]2c3cc4c(cc3C(O[C@@H]3O[C@@H]5CO[C@@H](c6cccs6)OC5[C@H](O)[C@H]3O)C3COC(=O)[C@@H]32)OCO4)cc(OC)c1O` (some centres not stated): the growth is -20.8% (active).
Regarding `Cn1c(=O)c2nc(SCc3ccccc3)n(C)c2n(C)c1=O`, the growth is 117%.
Take `O=c1cc(-c2cccnc2)oc2c1ccc1ccccc12`: the growth was 80.2%.
With `C/C(=N\N1CC(=O)NC1=O)c1ccc([N+](=O)[O-])o1`, the growth is 71%.
Take `NC(N)=N/N=C(/c1ccccc1)c1ccc(Cl)cc1`: the growth was 172%.
On to `N#Cc1ccc(NC(=O)Nc2ccc(Oc3ccc(NC(=O)Nc4ccc(C#N)cc4)cc3)cc2)cc1`, for which the growth is -56.2% (active).
Turning to `Cc1c(NCc2nnc3n(Cc4ccccc4)c(=O)c4c5c(sc4n23)CCCC5)c(=O)n(-c2ccccc2)n1C`, the growth is 97.5%.
Take `O=C(Nc1ccc(OCc2nnc(-c3ccccc3)o2)c(F)c1)Nc1ccc(Cl)c(C(F)(F)F)c1`: the growth was -21% (active).
`Cc1cc(N2CCOCC2)nc(N2CCOCC2)n1`: the growth is 99.2%.
Consider `COc1cc2c(C#N)n3c(c2cc1OC)C(=O)C(c1ccccc1)Oc1ccccc1-3` (configuration not stated), for which the growth is 28.7%.
Regarding `O=[N+]([O-])c1ccc(N/N=C\c2ccccc2[N+](=O)[O-])nc1`, the growth is 102%.
On to `CO[C@H]1CC(O[C@@H]2/C(C)=C/C[C@@H]3C[C@@H](C[C@]4(CC[C@H](C)[C@@H](C5CCCCC5)O4)O3)OC(=O)[C@@H]3C=C(C)/C(=N/O)[C@H]4OC/C(=C\C=C\[C@@H]2C)[C@]43O)O[C@@H](C)C1O` (some centres not stated), for which the growth was -28.8% (active).
The value for `COc1ccc(OC)c(NC(=O)c2cc3oc4ccccc4c3cc2O)c1` was 53.4%.
`C=C1CC[C@@H]2[C@](C)(COC(C)=O)[C@H](OC(C)=O)CC[C@@]2(C)[C@@H]1CC(Nc1ccc(S(=O)(=O)Nc2cc(C)on2)cc1)C1=CCOC1=O` (some centres not stated): the growth is -15.2% (active).
